Among the data in PubChem BioAssay (NCI) are growth values, retold here.

Assay in all cases: NCI-60 one-dose screen, 48 h (100 = growth as untreated, 0 = no growth, -100 = all killed)
Conditions in all cases: 10 µM unless noted

Assay [1] concerns DU-145 prostate.
In assay [2] the test system is K-562 leukemia.
Assay [3] has as its system MALME-3M melanoma.
In assay [4] the test system is MDA-MB-231 breast.
Assay [5] deals with RXF 393 renal.
The subject of assay [6] is SF-268 CNS.
Assay [7] concerns SF-295 CNS.
Assay [8] deals with SF-539 CNS.
In assay [9] the test system is UACC-257 melanoma.
Assay [10] relates to M14 melanoma.
For assay [11], the system named is HCT-15 colon.
The subject of assay [12] is HT29 colon.
Assay [13] has as its system SNB-75 CNS.
Assay [14] concerns SNB-19 CNS.
The test system of assay [15] is U251 CNS.
Assay [16] relates to PC-3 prostate.
The subject of assay [17] is SK-MEL-5 melanoma.
Assay [18] has as its system UACC-62 melanoma.
In assay [19] the test system is LOX IMVI melanoma.
In assay [20] the test system is SK-MEL-28 melanoma.

Each structure is given as a SMILES string. About 83,000 compounds went through this panel and 20% of them were active in at least one assay; those are over-represented in the sample as a whole.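 Activity criterion: percent growth below 10, measured after cells in 96-well plates were exposed to a single compound concentration for 48 hours.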 Unmarked numbers belong to inactive results. Activity calls are given as the source filed them.

For the molecule `Cc1ccc(C2CC(c3nc(-c4ccc(Cl)cc4)oc3C)=NN2C(=O)c2ccncc2)cc1` (stereo not given), the growth in assay [1] was 93.1%; in [2], 84.2%; in assay [3], 90.9%; in [4] it was 71.6%; in assay [5] it was 74.8%; in [6], 81.6%. The growth was 87.9% in assay [7]; 89.5% in assay [8]; 97.1% in assay [9]; 93.8% in [10]; 83.7% in [11]; 86.9% in [12]. Further, the growth in assay [13] was 82.1%; in assay [14], 77.2%; in assay [15], 87.7%; in [16], 73.2%; in [17], 92.4%; in [18] it was 72.3%. The growth is 86% in assay [19] and 92.4% in assay [20].
Regarding `O=C(O)c1ccc(-c2ccc(/C=N/Nc3nc(Nc4ccccc4)nc(N4CCCCC4)n3)o2)cc1`, the growth is 66.7% in assay [1]; 67.5% in [2]; 59% in assay [3]; 96.5% in assay [4]; 65.4% in [5]; 71.7% in assay [6]. For the same molecule, the growth was -21.9% (active) in [7]; 75.2% in assay [8]; 93.9% in assay [9]; 83.1% in assay [10]; 55.3% in [11]; 63.4% in [12]. Also, the growth in assay [13] is 65.7%; in [14], 61%; in assay [15], 43.2%; in assay [16] it was 65.6%; in [17], 71.5%; in assay [18] it was 67.6%. Also, the growth was 68.6% in assay [19] and 78.9% in [20].
`FC(F)(F)Oc1cccc(-c2cnc3ccc(-c4ccncc4)nn23)c1`: the growth in assay [1] was 22.2%; in assay [2], 31.6%; in assay [3] it was 39.2%; in [4] it was 32.9%; in [5] it was -29.6% (active); in [6], 18.9%. The growth in assay [7] is 17.4%; in assay [8], -2.61% (active); in assay [9], 48.6%; in [10] it was 26.8%; in [11], 8.36% (active); in assay [12], 14.7%. For the same molecule, the growth in assay [13] is 41.6%; in assay [14] it was 23.5%; in [15], 18.7%; in [16], 15.5%; in assay [17], 22.6%; in [18] it was -0.898% (active). For the same molecule, the growth in assay [19] is 9.23% (active); in assay [20], 20%.
For `COc1ccc(CCN2C(=O)/C(=C/c3ccc(C4Oc5ccccc5C5CC(c6ccccc6)=NN54)cc3)SC2=S)cc1` (stereo not given), the growth in assay [1] is 110%; in [2], 100%; in assay [3] it was 102%; in assay [4], 92.3%; in assay [5], 107%; in [6], 99.2%. For the same molecule, the growth was 105% in [7]; 98.5% in assay [8]; 109% in assay [9]; 102% in assay [10]; 105% in assay [11]; 105% in [12]. Besides, the growth in assay [13] is 101%; in [14], 94.2%; in assay [15], 101%; in assay [16], 98%; in assay [17], 101%; in assay [18] it was 97.5%. Further, the growth in [19] was 96.6%; in assay [20] it was 117%.
On to `CN1CCN(Cc2ccc(NC(=O)c3cncc(C#Cc4cnc5ccc(Cl)nn45)c3)cc2C(F)(F)F)CC1`, for which the growth was 4.06% (active) in [1]; 1.96% (active) in assay [2]; -63.1% (active) in [3]; -1.94% (active) in assay [4]; -52.8% (active) in assay [5]; -41.6% (active) in assay [6]. The growth in assay [7] was 9.72% (active); in [8], -62% (active); in assay [9] it was 3.9% (active); in [10] it was -56.7% (active); in assay [11], 0.05% (active); in assay [12] it was 2.68% (active). The growth was -52.4% (active) in assay [13]; 6.75% (active) in assay [14]; 4.22% (active) in [15]; -18.6% (active) in assay [16]; -58.7% (active) in assay [17]; -14.5% (active) in [18]. In addition, the figures for the growth in [19] and in [20] were -44.3% (active) and -8.84% (active), respectively.
As to `O=C(CSc1nc(-c2ccccc2)cc(=O)[nH]1)Nc1nc(-c2ccccc2)cs1`, the growth in [1] is 97.8%; in assay [2], 87.7%; in assay [3] it was 110%; in assay [4], 116%; in assay [5] it was 87.4%; in assay [6], 93.8%. Also, the growth in [7] was 76.4%; in assay [8] it was 113%; in assay [9], 94.6%; in assay [10] it was 117%; in assay [11] it was 89.7%; in assay [12], 99.1%. Moreover, the growth in assay [13] was 85.9%; in assay [14], 105%; in assay [15], 99.9%; in assay [16], 78.8%; in assay [17], 85.7%; in assay [18], 69.1%. Also, the growth in assay [19] was 96.6%; in assay [20], 111%.
As to `Cc1cc(Nc2ccc(C(=O)N3CCCC3)cc2)nc(NCCCNc2ccnc3cc(Cl)ccc23)n1`, the growth is 91.5% in assay [1]; 33.9% in assay [2]; 54.8% in [3]; 48.3% in assay [4]; 101% in [5]; 67.8% in assay [6]. In addition, the growth in assay [7] is 103%; in assay [8] it was 65%; in [9], 105%; in assay [10] it was 82.5%; in [11] it was 102%; in assay [12], 68.9%. Also, the growth in assay [13] was 91.2%; in [14], 84.1%; in [15], 53.5%; in [16], 93.3%; in [17], 92.3%; in assay [18], 86.8%. Further, the values for the growth in [19] and in assay [20] were -67.1% (active) and 92.1%, respectively.
On to `COc1ccc(C(=O)/C=C/c2ccc(Cl)cc2)cc1S(=O)(=O)Nc1c(N)nc(SC)[nH]c1=O`, for which the growth was 88.3% in [1]; 3.84% (active) in assay [2]; 90.1% in [3]; 68.2% in assay [4]; 92% in assay [5]; 45.3% in assay [6]. Also, the growth is 90.1% in assay [7]; -5.49% (active) in assay [8]; 90.9% in assay [9]; 74.7% in assay [10]; 65.7% in assay [11]; 31.3% in [12]. The growth is 33.4% in [13]; 8.18% (active) in assay [14]; -4.2% (active) in assay [15]; 39.1% in assay [16]; 74.1% in assay [17]; 62.3% in assay [18]. For the same molecule, the figures for the growth in [19] and in [20] were 2.64% (active) and 97.4%, respectively.
For `Cc1ccc(/C=C/C(=O)c2ccc(-n3cc(CN4CCN(c5cc6c(cc5F)c(=O)c(C(=O)O)cn6C5CC5)CC4)nn3)cc2)cc1`, the growth in assay [1] was 96.3%; in assay [2], 86%; in assay [3] it was 96%; in [4], 75.5%; in assay [5] it was 70.9%; in assay [6], 71.5%. Besides, the growth in assay [7] is 86.9%; in assay [8], 73.6%; in [9] it was 101%; in assay [10], 87.4%; in [11], 97.6%; in assay [12], 98.9%. Besides, the growth in [13] was 70.8%; in assay [14] it was 86.4%; in assay [15] it was 73.1%; in [16], 89.6%; in assay [17] it was 86.2%; in assay [18], 77.6%. In addition, the growth in [19] is 56.9%; in assay [20] it was 100%.
For `COc1ccc(C(=O)Cn2c(C(=O)c3ccc(OC)cc3)nc3ccccc32)cc1`, the growth was 54.6% in assay [1]; 7.61% (active) in assay [2]; 37.2% in [3]; 27.8% in assay [4]; 20.4% in [5]; 44.5% in assay [6]. Moreover, the growth in assay [7] is 1.78% (active); in [8] it was 19.4%; in assay [9] it was 48.5%; in assay [10], -2.49% (active); in assay [11], 15.9%; in assay [12] it was 14.9%. The growth in assay [13] is 10.4%; in assay [14], 48.8%; in [15] it was 18.3%; in assay [16], 34.2%; in assay [17], 23.5%; in assay [18], 13.9%. The growth is 38.8% in assay [19] and 42.8% in assay [20].
As to `COc1cc(-c2nc3c(ncc4ccc(=O)n(-c5ccccc5)c43)s2)cc(OC)c1OC`, the growth is 80.2% in [1]; 90.5% in assay [2]; 65.4% in assay [3]; 64.1% in [4]; 48.2% in assay [5]; 69.1% in assay [6]. Further, the growth in assay [7] was 90.4%; in assay [8], 57.4%; in [9], 101%; in assay [10], 87.6%; in assay [11] it was 78.6%; in assay [12], 84.2%. Further, the growth in [13] was 56%; in assay [14], 86.1%; in assay [15] it was 80.3%; in assay [16] it was 56.9%; in assay [17], 68.5%; in [18] it was 78.7%. Also, the growth in assay [19] was 58.4%; in assay [20], 78.3%.
`O=C(CN1CCCCCC1)Nc1nc2ccc(NCc3ccc(Cl)cc3)cc2s1`: the growth was 101% in assay [1]; 87.9% in assay [2]; 98.1% in [3]; 97.3% in assay [4]; 99.2% in assay [5]; 99.9% in assay [6]. In addition, the growth in [7] is 95.9%; in [8] it was 94.8%; in assay [9], 100%; in [10], 99.3%; in [11], 99.2%; in [12] it was 95.7%. The growth in [13] was 94.2%; in [14] it was 95.8%; in assay [15], 95.8%; in [16] it was 84.3%; in [17], 98.4%; in [18], 88.5%. Also, the growth in assay [19] is 96.7%; in assay [20], 104%.
For `O=c1cc(-c2ccccc2)[nH]c2ncc(-c3ccc(F)cc3)n12`, the growth in [1] was 94.6%; in assay [2], 18.5%; in [3] it was 77.8%; in [4], 62%; in [5], 72.3%; in [6], 80.6%. Also, the growth in assay [7] is 46%; in [8], 73.8%; in assay [9], 83.1%; in assay [10] it was 50.4%; in [11] it was 37.7%; in assay [12], 40.6%. For the same molecule, the growth in assay [13] was 68.3%; in [14], 68.3%; in assay [15], 56%; in assay [16], 56.7%; in [17] it was 54.9%; in assay [18], 36.6%. In addition, the growth is 65.9% in [19] and 73.4% in [20].
Turning to `CC1=C(CCC(C)NCc2ccc(OCCCN3CCCCC3)cc2)C(C)(C)CCC1` (stereo not given), the growth in [1] is -49.1% (active); in assay [2], -46.6% (active); in [3], -80.5% (active); in assay [4], -73.4% (active); in [5] it was -89.1% (active); in assay [6] it was -76.8% (active). Moreover, the growth in [7] was -70% (active); in assay [8], -85.3% (active); in assay [9] it was -76.1% (active); in assay [10], -81% (active); in [11], -67.2% (active); in assay [12], -81.9% (active). The growth in assay [13] is -59.7% (active); in assay [14] it was -45.7% (active); in assay [15], -85.6% (active); in assay [16], -56.1% (active); in assay [17], -94.6% (active); in assay [18], -77% (active). Besides, the growth was -88.7% (active) in assay [19] and -83.4% (active) in assay [20].
